Drawing on PubChem BioAssay AID1671190 (National Center for Advancing Translational Sciences (NCATS), 2021), this text covers Potency for 53 compounds.

The structures appear in SMILES notation. Screen size: about 580,000 compounds; about 6,100 (1.1%) were called active. Where a call stands in place of a potency, no number is given. Not shown: some 15% with an inconclusive outcome. The call rests on the fitted dose curve; in most records, active means well fitted inhibition curve with a large enough effect; inconclusive means small, poorly fitted or top-dose-only effect, or another doubt; inactive means no such curve, though single readings can be large or run the other way. The sample as a whole holds a higher share of actives than the screen did.
Potency means the concentration at half of the fitted maximal effect.

Chain of Polyunsaturated fatty acid lipoxygenase ALOX12 (Homo sapiens) (P18054 whole entry, looked up): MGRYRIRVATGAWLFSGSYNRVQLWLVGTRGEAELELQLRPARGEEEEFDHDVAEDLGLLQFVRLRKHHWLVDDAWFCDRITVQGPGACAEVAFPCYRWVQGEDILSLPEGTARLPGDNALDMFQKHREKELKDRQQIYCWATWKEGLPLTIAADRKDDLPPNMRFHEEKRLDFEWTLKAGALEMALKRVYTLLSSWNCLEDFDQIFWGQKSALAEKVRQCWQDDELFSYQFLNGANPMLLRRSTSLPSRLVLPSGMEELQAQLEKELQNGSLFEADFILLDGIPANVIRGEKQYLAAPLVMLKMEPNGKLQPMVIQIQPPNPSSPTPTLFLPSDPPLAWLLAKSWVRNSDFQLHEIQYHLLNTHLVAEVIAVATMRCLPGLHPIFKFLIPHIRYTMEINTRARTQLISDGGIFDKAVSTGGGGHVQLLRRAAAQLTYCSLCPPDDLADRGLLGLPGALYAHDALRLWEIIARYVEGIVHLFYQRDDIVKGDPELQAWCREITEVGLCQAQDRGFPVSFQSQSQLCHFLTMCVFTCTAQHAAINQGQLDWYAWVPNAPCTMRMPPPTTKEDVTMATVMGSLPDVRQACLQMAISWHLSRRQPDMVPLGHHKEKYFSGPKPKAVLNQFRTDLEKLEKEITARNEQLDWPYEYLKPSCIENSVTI

In the assay the target is Polyunsaturated fatty acid lipoxygenase ALOX12 (Homo sapiens) (UniProt P18054). Briefly: Primary qHTS assay for inhibitors of human arachidonate 12S-lipoxygenase (ALOX12): Round 2. The conditions noted are these: purified 12hLO, xylenol orange hydroperoxide absorbance; series mostly up to 108 µM. The source says:
Assay Provider: Theodore R. Holman Ph.D. University of California, Santa Cruz, California Human lipoxygenase 12hLO is a member of the closely related lipoxygenase family of enzymes which catalyze the site-specific oxidation of arachidonic acid to various hormone precursor molecules and as such is a candidate for drug development in a variety of disease areas, such as cancer and inflammation. Inhibition of 12hLO activity was screened by utilizing arachidonic acid as a substrate. The extent of hydroperoxide product formation was measured by a secondary chromogenic reaction in which xylenol orange (XO, Sigma-Aldrich, cat. number 39,818-7) reacts with the ferric ions produced from the reaction between the hydroperoxide and ferrous ions. The Fe (III)-XO complex is characterized with red-shifted absorbance at 560 nm. A purified preparation of human 12hLO was supplied by Dr. Holman laboratory, University of California, Santa Cruz.
PROTOCOL TABLE SEQUENCE No. (e.g., 1, 2, 3, etc.); […] (e.g., Cells, Incubation, Reagent, etc.); VALUE; DESCRIPTION 1; Enzyme; 3 uL; 150 nM 12hLO enzyme solution dispensed in 1536-well Greiner black, clear bottom plates. 2; Compound; 23 nL; compounds and controls were added. 3; Incubate; 15 min; room temperature. 4; Substrate; 1 uL; 40 uM arachidonic acid (final concentration). 5; Incubate; 30 min; room temperature. 6; Reagent; 4 uL; Fe-XO solution was added to each well. 7; Incubation; 30 min; room temperature 8; Detector; absorbance; Read 1 at 405 nm absorbance using ViewLux (Perkin-Elmer) CCD imager. 9; Detector; absorbance; Read 2 at 573 nm absorbance using ViewLux (Perkin-Elmer) CCD imager. NOTES (numbers refer to sequence above) 1; 150 nM 12hLO (final concentration) in buffer solution (25 mM Hepes, 0.01% Triton X-100, pH 7.0) was dispensed in columns 1, 2, 5-48. Column 1 is neutral (100% activity). Buffer only was dispensed in columns 3 and 4 as no enzyme negative controls. The plates were covered with metal lids with gas-exchange holes. 2; Compounds were pin transferred via a Kalypsys Pin Tool (Wako USA) in column 5-48. Control compound was transferred in column 2, titration of nordihydroguaiaretic acid (NDGA, Sigma-Aldrich, N5023) with top concentration of 20 mM in DMSO then 1:3 dilution in duplicate. Dilution factor of 23 nL into 4 uL final assay volume. 3; Covered assay plates were incubated for 15 min at room temperature. 4; Substrate was added to start the reaction; 40 uM arachidonic acid (Sigma-Aldrich, St. Louis, MO) was dispensed throughout the plate. 6; Chromogenic detection reagent solution (divalent iron/xylenol orange, Fe-XO) was added to each well: 200 uM xylenol orange, 300 uM ferrous ammonium sulfate prepared freshly in 50 mM sulfuric acid. 8, 9; Two absorbance readouts were obtained at 405 nm and at 573 nm using a ViewLux high-throughput CCD plate imager (Perkin-Elmer). The 573 to 405 (Read 2 / Read 1) absorbance ratio was used to compute reaction progress.
Background: Quantitative high-throughput screening tests each substance at several concentrations.
As to `COc1cc(/C=C2/NC(=O)NC2=O)ccc1OCc1ccccc1F`, the Potency result is “inactive”. The value for `NC(=O)Cc1csc(NC(=O)CCc2ncc(-c3ccc(Cl)cc3Cl)o2)n1` was “inactive”. On to `CC(=O)C1=C(C)N(Cc2ccccc2)C(=S)NC1c1cccc(Br)c1` (stereo not drawn), for which the Potency is 44.7 µM (active).

As to `CN(c1ccccc1)c1cc(=O)c2ccnc(NC3CCOCC3)c2o1`, the Potency result is “inactive”. As to `Cc1oc(-c2ccccc2)nc1Cn1ncc2ccccc2c1=O`, the Potency entry was “inactive”.

On to `CC1(C)Cc2ccccc2-c2nnc(-c3cccc(O)c3)n21`, for which the Potency result was “inactive”. As for `COc1ccc(OCc2n[nH]c(=S)n2N)cc1`, the figure is 15.8 µM (active); as for `C/C=C/C=C/C(=O)NCc1cccs1`, “inactive”. As for `CCOC(=O)c1cccc(NC(=O)N2CC[C@@H](CC(=O)N(C)CC#N)[C@@H](CC)C2)c1`, the entry is “inactive”; as for `O=C(/C=C/c1cccc(F)c1)c1cc2ccccc2oc1=O`, “inactive”; as for `Cc1nc(NC2CCCCC2)sc1C(=O)Nc1ccccc1`, “inactive”. The value for `CCCCN1CC(C(=O)Nc2ccc(C(=O)Nc3ccccc3F)cc2)CC1=O` (stereo not drawn) was “inactive”; that for `CCCCCCSc1ccc([C@@H]2[C@H]3C(=O)N(CC)C(=O)[C@H]3[C@]3(C(=O)OC)CCCCN23)cc1` was “inactive”; that for `C[N+](C)(C)CC#CCCCC#CC[N+](C)(C)C` was 11.2 µM (active).

`Cc1cccc(NC(=O)N2CCCCCC2)c1C`: the Potency result is “inactive”. The value for `CCc1cccc(C)c1NC(=O)Cn1ccn(-c2ccccc2)c(=O)c1=O` was “inactive”. The value for `C/C(=N/NC(=S)NCc1ccccc1)c1cccc(C(F)(F)F)c1` was 12.6 µM (active). The value for `CCOc1ccc(Cl)cc1-c1cc(C(=O)NCc2cccs2)[nH]n1` was “inactive”.

Turning to `O=C(CSc1nc(-c2ccc(F)cc2)cs1)NC1CCCCC1`, the Potency result was “inactive”. As for `COc1ccc(CC(=O)N2CC3ON=C(c4c(F)cccc4Cl)C3C2)cc1OC` (stereo not drawn), the entry is “inactive”; as for `COC(=O)C1=C(C)NC(=O)C1(NC(=O)c1ccccc1F)C(F)(F)F` (stereo not drawn), “inactive”; as for `O=C(Cc1ccc(F)cc1)N1CCC2(CC1)NC(=O)N(c1ccccc1)N2`, 5.01 µM (active). The value for `Oc1ccccc1C1=NN(c2ccccc2)C(c2ccccc2)C1` (stereo not drawn) was 15.8 µM (active); that for `CC(=O)Nc1ccc(NC(=O)CSc2nnc(C3CC3)n2-c2ccccc2)cc1` was “inactive”; that for `COc1ccc2c(C)c(CC(=O)Nc3nnc(C)s3)c(=O)oc2c1OC` was “inactive”. For the compound `Cc1cc(C(C)(C)C)ccc1OC(=O)c1ccc(C#N)cc1`, the Potency entry was “inactive”. As for `CC(Sc1ccc(Cl)cc1)C(=O)NCCC(=O)N1CCCC1` (stereo not drawn), the Potency result was “inactive”.

`C=CCNC(=S)N(CC)CC`: the Potency result is “inactive”.

In the case of `CCOC(=O)NC(CNC(=O)c1ccccc1OC)CC(C)C` (stereo not drawn), the Potency result was “inactive”.

In the case of `COc1cc(C2/C(=C(\O)c3ccc4c(c3)CC(C)O4)C(=O)C(=O)N2Cc2ccco2)ccc1O` (stereo not drawn), the Potency entry is “inactive”. With `O=C(NC1CCN(Cc2ccccc2)C1)c1cc2ccccc2oc1=O` (stereo not drawn), the Potency entry is “inactive”.

`O=C(CCC1CCN(S(=O)(=O)c2ccccc2)CC1)NCCc1ccccc1`: the Potency entry is “inactive”. As for `O=C(CSc1ncccn1)N1CCCC1`, the entry is “inactive”; as for `O=C(Nc1ccccc1)Nc1cc(S(=O)(=O)N2CCOCC2)ccc1NCC1CCCO1` (stereo not drawn), “inactive”. As for `O=C(/C=C/c1ccc(Cl)c([N+](=O)[O-])c1)c1cccnc1`, the figure is 17.8 µM (active); as for `CN(CC(=O)Nc1ccc(Cl)cc1)C(=O)c1ccc(COc2ccccc2)cc1`, “inactive”; as for `Cc1ccc(OCCC(=O)Nc2cc3c(cc2Cl)OCCO3)c(C)c1`, “inactive”. The value for `CC(=O)N1CCc2nc(C3CC3)nc(-c3ccc(Cl)cc3)c2C1` was “inactive”. For `COc1ccc(Cn2c(CN(C)S(C)(=O)=O)n[nH]c2=O)cc1`, the Potency result is “inactive”. As for `COc1ccccc1CN(C)C(=O)NCc1ccc(S(=O)(=O)N2CCCCC2)cc1`, the entry is “inactive”; as for `Cc1ccc(NNC(=O)c2cccs2)cc1Cl`, 8.91 µM (active). Take `CCCn1nc(C(=O)Nc2ccc(OC)c(S(=O)(=O)N(C)C)c2)c2ccccc2c1=O`: the Potency result is “inactive”. In the case of `N#CC1=C(N)OC2=C(C(=O)CCC2)C1c1ccc(-c2ccc(Cl)cc2Cl)o1` (stereo not drawn), the Potency was 28.2 µM (active). Consider `Cc1ccc(S(=O)(=O)N2CCN(C(=O)c3cccs3)CC2)cc1`, for which the Potency entry was “inactive”. In the case of `CCCn1nc(C(=O)Nc2nc(-c3ccc(NC(C)=O)cc3)cs2)c2ccccc2c1=O`, the Potency entry is “inactive”. The value for `CCOc1ccc(C(=O)NC(=S)Nc2ccc(N3CCOCC3)c(Cl)c2)cc1[N+](=O)[O-]` was 14.1 µM (active).

On to `CCc1ccc(-c2nc(SCc3ncc(-c4ccccc4)o3)n[nH]2)cc1`, for which the Potency result is “inactive”. As for `Cc1ccc(C(=O)NC(c2ccc3c(c2)OCCCO3)C(C)C)cn1` (stereo not drawn), the Potency entry is “inactive”. As to `COc1ccc(-c2cc(NC=O)c3ncc(-c4ccccc4)n3c2)cc1OC`, the Potency entry was “inactive”. As for `COc1cccc(CNC(=O)Cn2c(=O)oc3cc(S(=O)(=O)N4CCCCC4)ccc32)c1`, the entry is “inactive”; as for `COCCN1C(=O)C(O)=C(C(=O)c2ccc(C)o2)C1c1ccc(O)c(OC)c1` (stereo not drawn), 17.8 µM (active); as for `CCNC(=O)CN1CCCN(C(=O)CCCc2c[nH]c3ccccc23)CC1`, “inactive”. For `O=C(NCC1(COc2ccc(C(F)(F)F)cn2)C[C@@H](O)[C@@H](O)C1)c1ccc(F)cc1` (stereo partly drawn), the Potency result is “inactive”.
